Tau fil binding – qHTS Assay for Tau Filament Binding; Microtubule-associated protein tau (Homo sapiens), P10636; recombinant tau filaments, thioflavin S fluorescence, 15 h; filaments grown with octadecylsulfate alongside compound; Potency, µM (top dose mostly 57.1 µM), for inactives: at the highest dose activity change, negative = inhibition; 2% of 71,000 active; AID 596, 2007;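 further: on the % scale 0 is the no-effect control and ±100 the full control effect; actives lower thioflavin S fluorescence by blocking filaments or displacing dye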
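His-tagged recombinant human tau (exons 2, 3, 10; 1 uM final) fibrillized with 30 uM sodium octadecylsulfate, 15 h at 37 C, in pH 7.4 HEPES buffer with 10 uM thioflavine S and 5 mM DTT. Reduced ThS fluorescence (450/510 nm) marks activity.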
Caspase-1 inhib – qHTS Assay for Allosteric/Competitive Inhibitors of Caspase-1; 0.03% of 75,000 active; P29466; AID 900, 2007; Caspase-1 enzyme, Ac-WEHD-AFC fluorogenic rate; Potency, µM (series often up to 57.5 µM), for inactives: at the top dose activity change, negative = inhibition, actives largely listed as inhibitors;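 further: plate controls were vehicle for no effect and no substrate for full effect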
FLuc inh – qHTS Assay for Inhibitors of Firefly Luciferase; Luciferin 4-monooxygenase (Photinus pyralis), P08659; purified firefly luciferase, luminescence, 8 min; Potency, µM (doses to about 57.1 µM), inactives show at the top dose activity change, negative = inhibition, usual class: inhibitors; 2.2% of 72,000 active; AID 411, 2009; further: on the % scale 0 is the no-effect control and ±100 the full control effect; nearly all actives have a fitted effect of over 40% in size
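Here, luciferase activity is measured as luminescence following an 8 min room-temperature reaction at 10 uM ATP, pH 7.2. Every library sample is titrated.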
Casp7 inh – qHTS Assay for Allosteric/Competitive Inhibitors of Caspase-7 | P55210 | recombinant caspase-7, Ac-DEVD-AFC fluorescence rate | Potency, µM (doses to about 57.5 µM), for the others: at the highest dose activity change, negative = inhibition, usual class: inhibitors | 0.02% of 75,000 active | AID 889, 2007; active means well fitted inhibition curve with a large enough effect in the main read-out, with a control signal flat, not every such curve was filed as active; inconclusive means small, poorly fitted or top-dose-only effect, or a change in a side signal; further: % of control where 0% means no effect
PK Bst – Pyruvate Kinase. purified pyruvate kinase, luminescence ATP production; ribose 5-phosphate activator present at AC10. Potency, µM. 1.2% of 51,000 active; in the data active means potency below about 11 µM; inconclusive means mostly about 12 µM to 25 µM;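 the screen sought inhibitors and activators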;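 further: scaled between full activation by ribose 5 phosphate and full inhibition by luteolin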
The depositor's hits bear a star; i = inactive; ? = inconclusive; nt = no result given; ! = not confirmed by another sample; [ ] = another dose, or the depositor's remark. Rows were chosen to be rich in hits. Some 4% of all compounds tested hit in one or more screens of this group. Unless noted, the call rests on the fitted dose curve; in most records, active means well fitted curve in the direction sought with a large enough effect; inconclusive means small, poorly fitted or top-dose-only effect, or another doubt; inactive means no such curve, though single readings can be large; an effect the other way counts as inactive or inconclusive. Potency means the concentration at half of the fitted maximal effect.

SMILES	Tau fil binding	Caspase-1 inhib	FLuc inh	Casp7 inh	PK Bst
CCOc1ccc2c(c1)sc(=NC(=O)C1CC1)n2C	-2%	-1%	13µM*	-2%	i
O=C1c2ccccc2-c2onc3ccc(NCc4ccco4)c1c23	nt	nt	-23%[25.5 µM]	nt	5.3*
COc1cc(C(=O)Nc2cc(-c3nc4cc(C)ccc4o3)ccc2C)cc(OC)c1OC	i	-7%	1µM*	-4%	nt
c1ccc(-c2noc(CN3CCN(c4ccccc4)CC3)n2)cc1	4%	-11%	1%	-4%	nt
Cc1nc(Nc2ccc3c(c2)OCCO3)c2oc3ccccc3c2n1	9%	-2%	-4%	-1%	4.3*
CCc1ccc(NC(=O)Nc2cccs2)cc1	25µM*	-5%	4µM*	-11%	4.8*
Cc1nc(NCc2ccc3c(c2)OCO3)c2oc3ccccc3c2n1	42%	-3%	1%	-4%	>57
Cc1ccccc1C(=O)Nc1ccc2c(c1)OCO2	-2%	-4%	16µM*	0%	?
CN(c1ccccc1C(=O)Nc1ccc2c(c1)OCO2)S(C)(=O)=O	?	-1%	-1%	-12%	>57
Cc1nc2cc(-c3ccccc3)ccc2o1	-1%	-1%	16µM*	-2%	nt
COc1ccc(CCNC(=O)c2ccc3nc(-c4ccco4)c(-c4ccco4)nc3c2)cc1OC	3.2µM*	nt	-9%	?	>57
CNC(=O)[C@H](C)/C=C/C(NC(=O)OCc1ccccc1)c1ccc(C(=O)OC)cc1 (some centres undefined)	19%	-14%	nt	-3%	nt
CCC(C)n1cnc2c(c1=O)c1nc3ccccc3nc1n2Cc1ccc2c(c1)OCO2 (centres undefined)	3.2µM*	-12%	-5%	-6%	>57
O=C(O)CC1(CC(=O)O)Nc2ccccc2SC1=O	7%[11.4 µM]	-1%[11.5 µM]	1%[11.4 µM]	1%[11.5 µM]	nt
Cc1c(N=C=O)cccc1N=C=O	91%	-7%	nt	-9%	nt
N#CC(C#N)=c1ccc2c(c1)N1C3=C(CCCC3)CC3CCCCC31N=2 (centres undefined)	1.6µM*	-1%	-1%	-4%	nt
COc1cccc(-c2noc(-c3cccnc3)n2)c1	-6%	-1%	13µM*	-1%	nt
COc1ccc(C)cc1NC(=O)c1nnn(CCc2ccccc2)c1N	122%	-4%	3%	-3%	nt
O=C(Nc1ccc2c(c1)OCCO2)NC12CC3CC(CC(C3)C1)C2	-3%	0%	13µM*	-1%	nt
CN(C)c1cccc(O)c1	32µM*	-14%	nt	-2%	nt
O=C(Nc1cccc(Cl)c1)c1ccc2c(=O)n3c(nc2c1)CCCCC3	3%	-4%	13µM*	0%	?
COc1ccc(CC[N@+]2(C)COc3cc4oc(=O)cc(C)c4cc3C2)cc1OC	-4%[11.4 µM]	1%[11.5 µM]	0%[11.4 µM]	-3%[11.5 µM]	nt
CCOC(=O)C1=C(CNCc2ccccc2Cl)NC(=O)NC1c1ccc2c(c1)OCO2 (centres undefined)	16µM*	-2%	1%	-4%	>57
O=C(O)C(Sc1ccc(Cl)cc1)Sc1ccc(Cl)cc1	0%[11.4 µM]	0%[11.5 µM]	3%[11.4 µM]	1%[11.5 µM]	nt
COc1ccc(CC(=O)Nc2ccc(-c3noc(-c4cccc(OC)c4)n3)cc2)cc1	-1%	1%	0%	-1%	>57
SMILES	Tau fil binding	Caspase-1 inhib	FLuc inh	Casp7 inh	PK Bst
O=C(Nc1cccs1)Nc1ccccc1Cl	25µM*	-5%	-19%	-12%	nt
Brc1ccc(-c2nnc(-c3ccccc3Br)o2)cc1	150%	-1%	4µM*	-1%	nt
O=C(COC(=O)c1ccccn1)Nc1ccccc1Cl	-9%	-2%	-3%	-2%	>57
COc1cccc(Cn2c(=O)c(-c3cccs3)nc3cncnc32)c1	?	nt	1%[11.4 µM]	?	nt
Cc1cnc(CNc2ncnc3ccc(-c4ccc(N(C)C)cc4)cc23)cn1	25µM*	-2%	-3%[2.29 µM]	-4%	nt
O=C(Nc1ccc2nc(-c3ccc(Br)o3)[nH]c2c1)c1cccs1	-15%	-6%	13µM*	-4%	?
CCOC(=O)c1sc(NC(=O)c2ccc(C)o2)nc1C	22%	1%	13µM*	-1%	nt
COC(=O)C12CC3(CCC4C5C(C(OCc6ccccc6)C41)C52)OCCO3 (centres undefined)	nt	-6%[11.5 µM]	nt	-1%[11.5 µM]	nt
CCCCOc1ccc(C(=O)Nc2cccc(C)n2)cc1	15%	2%	13µM*	0%	i
